Hit rate of the full screen: of about 31,000 sequences, about 1,400 (4.5%) were called active.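 Rule for the calls: active = median seed-adjusted z-score above 1 or below -1; inactive = the rest.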 The full list was thinned out, with actives kept by preference.

A short description of this assay: Novel Modifiers of Survival Motor Neuron (SMN) Protein: Gene Identification via Genome-wide siRNA Screen.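 Note: luminescence tracks full-length SMN protein made from the SMN2 reporter.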 As to conditions: HEK293T SMN2-luciferase reporter, siRNA knockdown, 72 h; actives lie on both sides. In a few lines:
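Luciferase signal, proportional to full-length SMN made from an SMN2 cDNA reporter in stable HEK293T cells, was read 72 h after siRNA reverse transfection. Values were expressed as MAD scores after non-targeting-control normalization and log10 conversion; seed analysis flagged off-targets.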
In general terms: In a reporter assay the amount or activity of a reporter protein is the signal.
Take GGCACUUAAGGUUCGCUAUTT against PPP4C: the median seed-adjusted z-score is 1.15 (active).
For the sequence GGCUCAAGUUCAACGAGUUTT against ARL4C, the median seed-adjusted z-score is -0.61 (inactive).
The same measure for CCUUUACUUUCUAUAGAAATT against ZNF573: -0.169 (inactive).
For the sequence GCACAUGUUUGGAGGAUUUTT against ZNRF2, the median seed-adjusted z-score was 0 (inactive).
With GCGCAGCUCUGGAAUUUGATT against OXCT2 the figure was -0.449 (inactive); with GGACCACAAUGUACGGAAATT against ATP13A5, 0.241 (inactive).
With CAAGUGUCUAUGUAACGAATT against FBN2 the figure was 0.373 (inactive).
With “GGCUUGACCUUUUUCGUCUTT against DYNC2H1”, the median seed-adjusted z-score was -0.613 (inactive).
The same measure for GUAUCGCAUUUCUACAGCATT against SAMHD1: -1.33 (active).
With CAGUGCUCAUGGAACUCUUTT against HMGCS2 the figure was -0.465 (inactive); with AUCUAGACUUCUCUUUAUATT against FHL3, 0.105 (inactive); with GAGUCUGUGGUGUACCUAATT against SALL4, -0.344 (inactive).
With AGAUAGAAGGGACACCAUUTT against NDUFB3 the figure was -0.00982 (inactive); with GAAUAUCUAGGUACAUGGATT against ADCY10, -0.573 (inactive).
On to GAAGAGUGGUACUACCAGATT against BACE2, for which the median seed-adjusted z-score is 0.0853 (inactive).
With GAUUAACCAAGGUUGAGAATT against CNGA1 the figure was -1.08 (active); with UUUUUGAUGUGGACUCAAATT against USP18, -0.326 (inactive); with CCCUCAAUUUGGUCUGUUUTT against SPINK2, -0.431 (inactive).
With GAACAGGCGUGCCAAGUCUTT against MIXL1 the figure was -0.204 (inactive); with CAAACGAGGUGAACGAUGATT against PYGO1, -1.23 (active); with AGACCACCAAGGUUUCUUUTT against KCNH6, 0.424 (inactive).
The same measure for GCAAAGUGCCGAAACAAGATT against ATF3: -0.000485 (inactive); for GGAAGAGGAGUAGACCUUATT against RAB5A: 0.244 (inactive); for GCUUCGAAUGGAUCUAGAATT against MYH8: 0.0648 (inactive).
In the case of GGAUUAUGAAGAAUGGAAATT against ORC6L, the median seed-adjusted z-score was 0 (inactive).
In the case of GUCUGGAGAUCAUAUUUUUTT against PIM3, the median seed-adjusted z-score is -1.01 (active).
Take GCAGGGCAGUAAUCCUCAUTT against DLX6: the median seed-adjusted z-score was 0.0275 (inactive).
The same measure for GCAAUUAACAAUUAUCGAUTT against RNASE3: 0.588 (inactive); for CCAUUAUGAUCGUAAGGCATT against GCNT4: -0.0629 (inactive).
With GAACCACUAUGAUCAUUGATT against DPYSL2 the figure was -0.569 (inactive).
Regarding ACGGUUCGCUGAAAAAGAATT against PITX3, the median seed-adjusted z-score was 0 (inactive).
The same measure for CACAGAUUCGAGAAAUUCATT against SF3B1: -3.65 (active).
With AGAACAUCCUGAUAGACCUTT against PIM2 the figure was 0.00597 (inactive).
With CCAUUUGGAUAUCAAAGUATT against ILF2 the figure was -0.19 (inactive); with ACAAGAUGUAUCACCUAUATT against ZNF226, 0.437 (inactive); with GCCGUUUAAUACCCGAUGATT against RNF125, 0.204 (inactive).
Turning to CCUAAAGCCUGAAGAAGAATT against TXNDC2, the median seed-adjusted z-score is -1.29 (active).
For GCUUUGACCUUCUUAGCAATT against SMARCAL1, the median seed-adjusted z-score was -0.145 (inactive).
With GGAAUGCAAUUCUCAGAGATT against LCN2 the figure was 0.123 (inactive); with GGAUCUAUCUCAUCAAACATT against NDUFC1, 0 (inactive).
With UCUUAUUUAUUCUACAUCCTT against TNFRSF6B the figure was 0.0458 (inactive); with GCACUGUGCUCGGAAGUUATT against GLS2, -0.793 (inactive).
The same measure for GGAAGCGAAUACUACUAUUTT against ST6GALNAC3: -0.205 (inactive).
Turning to GUCCUUAUCUUUGCAAAUATT against ARL5B, the median seed-adjusted z-score was -0.506 (inactive).
With GAAUGUGACAAUACAUUUATT against ZNF431 the figure was 0.00537 (inactive); with GCAGAGAUUUCCAAGAAAATT against GPR32, -1.2 (active).
The same measure for GGAUUUGCCCUGACAAAAATT against ZRANB2: 0.441 (inactive); for GAAGGAGCAGGAUUACCAATT against TMED4: -0.895 (inactive).
With GAAUGAUCGUGAUCCUCGUTT against AHCTF1 the figure was -0.501 (inactive); with CUACCGGGCUGACCUCAAATT against GPR153, -1.08 (active); with CAGCAACCAGAGGAGUAUATT against TCF20, 0.392 (inactive).
On to GAAUAUUCCUAUAGUGAUATT against MYOZ2, for which the median seed-adjusted z-score was 0.315 (inactive).
The same measure for GGGUCAUCUAUAUCCGCAATT against GPR132: 0 (inactive).
The same measure for CAAUCAAAGGGAAACUUGATT against TPT1: 0.236 (inactive).
With CAUCAAAGAUUGCACUUCATT against TOMM34 the figure was -0.503 (inactive); with AUACAGAUCUAAUAGAGUUTT against NAT1, -0.0665 (inactive); with GAAGGACUCUGCAUAUGAUTT against SLC2A14, -1.09 (active).
For the sequence GGACAGCUACGUGAAGAUUTT against PAK6, the median seed-adjusted z-score is -0.57 (inactive).
With GGAGGAAACUUCAACUUGUTT against PHF20L1 the figure was 0 (inactive); with GAUAUUGCACAAAUCUAUATT against UBE2D1, 0.508 (inactive).
The same measure for GACUGGAGAUAUCAAGGAATT against SQLE: -1.14 (active).
Regarding CUCCUGAGAUAAUAAUGAATT against RFC3, the median seed-adjusted z-score was 0.733 (inactive).
The same measure for CACUGGAGACUUUCGCUUUTT against ZNF813: 0.127 (inactive); for AGCCUAUGAUUUUCCUGAATT against PTF1A: 0.482 (inactive).
With CCACGUGAUAAAUCAAGAATT against PRPF4B, the median seed-adjusted z-score was -2.29 (active).
Turning to CGUGAUCUCAAGUCCAACATT against MAP3K11, the median seed-adjusted z-score is 0.773 (inactive).
The same measure for CGGAUAUUCCUGAACGCAATT against MARK3: 0.271 (inactive); for GAAGUAGACUUGAUACGAATT against AQR: -1.56 (active).
With AGGUCAAGCUUAGUGACAATT against ZDHHC8 the figure was 0 (inactive).
GGAACGAGGUGUCAGCUCUTT against RFXANK: the median seed-adjusted z-score was -0.0665 (inactive).
